From PubChem BioAssay (Tox21)
Records with an inconclusive call do not appear. Activity calls are given as the source filed them. Unless noted, the call rests on the fitted dose curve.

Columns and labels:
[1] = Nuclear factor erythroid 2-related factor 2/antioxidant responsive element (Nrf2/ARE) small molecule agonists: qHTS cell viability counter screen in human keratinocytes (AID 1919968; active means well fitted curve in the direction sought with a large enough effect in the repeat runs; an effect the other way counts as inactive or inconclusive; further: nearly all actives have a fitted effect of over 55% in size; further: potency means the concentration at half of the fitted maximal effect)
Summary of the method: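 KeratinoSens HaCaT cells, 1,500/well, preincubated 5 h, then exposed to compounds in DMSO for 23 h at 37 C/5% CO2. Viability read as CellTiter-Fluor fluorescence after 1 h, in the same wells as the ARE-luciferase read.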

[2] = G protein-coupled receptor (GPCR) small molecule agonists, calcium flux assay: HEK293 wild type cell line counter screen (AID 1920065)
Summary of the method: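 Wild-type HEK293 cells plated 18 h, loaded with calcium dye 1 h at 37 C, then compounds added in agonist mode (ATP as positive control). Kinetic fluorescence Ex/Em 480/540 recorded 3 min at 1 sec intervals; 15 concentrations, triplicate.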

[3] = p53 small molecule agonists, cell-based qHTS assay with human liver microsomes (AID 1963577)
Summary of the method: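 Compounds act here after metabolic activation: human liver microsomes and NADPH, both at 0.5 mg/mL final, were co-added to p53RE-bla cells. Incubation ran 16 h at 37 C, followed by LiveBLAzer detection.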

[4] = p53 small molecule agonists, cell-based qHTS assay with rat liver microsomes (AID 1963578)
Summary of the method: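 Read-out is beta-lactamase reporter fluorescence (LiveBLAzer, 2 h, room temperature, dark) in p53RE-bla cells treated 16 h at 37 C with compound, rat liver microsomes and NADPH, both 0.5 mg/mL final.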

[5] = p53 small molecule agonists, cell-based qHTS assay with human liver microsomes: qHTS cell viability counter screen (AID 1963579); further: nearly all actives have a fitted effect of over 45% in size; further: potency means the concentration at half of the fitted maximal effect
Summary of the method: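 Cells carrying the p53 response-element beta-lactamase reporter are treated for 16 h at 37 C with test compounds in the presence of human liver microsomes and NADPH (both 0.5 mg/mL final); ATP-based CellTiter-Glo luminescence then reports viability.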

[6] = p53 small molecule agonists, cell-based qHTS assay with rat liver microsomes: qHTS cell viability counter screen (AID 1963580); further: nearly all actives have a fitted effect of over 45% in size; further: potency means the concentration at half of the fitted maximal effect
Summary of the method: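 p53RE-bla HCT-116 cells were exposed 16 h at 37 C to compounds with rat liver microsomes (0.5 mg/mL) and NADPH (0.5 mg/mL). Viability was measured in the same wells as ATP content by CellTiter-Glo luminescence.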

[7] = p53 small molecule agonists, cell-based qHTS assay: qHTS cell viability counter screen (AID 1963581); further: nearly all actives have a fitted effect of over 45% in size; further: potency means the concentration at half of the fitted maximal effect
Summary of the method: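 p53RE-bla HCT-116 cells, compounds added 5 h after plating and incubated 16 h at 37 C. Cytotoxicity measured in the same wells as intracellular ATP by CellTiter-Glo luminescence after 30 min at room temperature.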

[8] = p53 small molecule agonists, cell-based qHTS assay (AID 1963582; active means well fitted activation curve with a large enough effect in the signal ratio in the repeat runs, not every such curve was filed as active; the % refers to the signal ratio)
Summary of the method: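 p53RE-bla reporter cells, compounds added in DMSO after 5 h plating, incubated 16 h at 37 C. Beta-lactamase read via 2 h room-temperature LiveBLAzer B/G FRET substrate, fluorescence intensity.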

[9] = target: 5-hydroxytryptamine receptor 2A (Homo sapiens) (UniProt P28223); assay: 5-hydroxytryptamine receptor 2A (HTR2A) small molecule agonists, cell-based qHTS assay (AID 1963587); further: nearly all actives have a fitted effect of over 30% in size; further: potency means the concentration at half of the fitted maximal effect
Summary of the method: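 CHO cells stably expressing human HTR2A, plated 18 h, loaded with calcium dye 1 h at 37 C. Agonist mode: compounds added and intracellular calcium fluorescence recorded kinetically for 2 min at 1 sec intervals.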

[10] = target: Muscarinic acetylcholine receptor M1 (Homo sapiens) (UniProt P11229); assay: Cholinergic receptor muscarinic 1 (CHRM1) small molecule antagonists, cell-based qHTS assay (AID 1963588); further: nearly all actives have a fitted effect of over 40% in size; further: potency means the concentration at half of the fitted maximal effect
Summary of the method: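 CHRM1-CHO calcium-flux assay, antagonist mode. Cells were seeded 18 h, dye-loaded 1 h at 37 C and given compound for 5 min at RT, then acetylcholine was added at 50nM. FDSS fluorescence was read 3 min; 15 concentrations, three runs.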

[11] = target: Muscarinic acetylcholine receptor M1 (Homo sapiens) (UniProt P11229); assay: Cholinergic receptor muscarinic 1 (CHRM1) small molecule agonists, cell-based qHTS assay (AID 1963589); further: nearly all actives have a fitted effect of over 35% in size
Summary of the method: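 CHO cells stably expressing human CHRM1 were loaded with calcium dye for 1 h at 37 C, then compound was added in agonist mode. Intracellular calcium fluorescence was followed kinetically at 1 s intervals. Fifteen concentrations were tested in three independent runs.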

[12] = cAMP Responsive Elements (CRE) small molecule agonists, cell-based qHTS assay (AID 1963590)
Summary of the method: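 CRE-bla HEK 293T cells, 2,000/well in DMEM with 10% dialyzed FBS and 25 mM HEPES, pre-incubated 18 h at 37 C, then exposed to compound 3 h at 37 C. Beta-lactamase reporter read with LiveBLAzer B/G FRET substrate after 2 h at room temperature.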

[13] = cAMP Responsive Elements (CRE) small molecule antagonists, cell-based qHTS assay (AID 1963591; active means well fitted inhibition curve with a large enough effect in the signal ratio in the repeat runs, not every such curve was filed as active; the % refers to the signal ratio)
Summary of the method: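 CRE-bla HEK293T cells plated 18 h, then given compound plus NKH477 at 0.25 uM final for 3 h at 37C. Beta-lactamase reporter read with LiveBLAzer B/G FRET substrate after 2 h at room temperature.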

[14] = target: Beta-2 adrenergic receptor (Homo sapiens) (UniProt P07550); assay: Adrenergic beta2 receptor (ADRB2) small molecule antagonists, cell-based qHTS assay (AID 1963592); further: series mostly up to about 92 µM; nearly all actives have a fitted effect of over 50% in size
Summary of the method: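 Cells (CHO, stable ADRB2 overexpression) incubated 18-20hr at 37C; compounds added from DMSO; agonist mix (1nM isoproterenol, 100uM IBMX, 25uM Ro-20-1724) added; 0.5hr RT; d2-cAMP and anti-cAMP-cryptate added; 1hr RT; 665/615 nm read.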

[15] = target: D(2) dopamine receptor (Homo sapiens) (UniProt P14416); assay: Dopamine D2 receptor (DRD2) small molecule agonists, cell-based qHTS assay (AID 1963594); further: nearly all actives have a fitted effect of over 35% in size
Summary of the method: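 HEK293 cells stably expressing human DRD2, pre-treated with PDE inhibitor Ro20-1724 (0.1 mM final) and compound 10 min at room temperature, then stimulated with NKH477 (200nM […]) for 30 min. cAMP read by HTRF (665/620 nm).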

[16] = target: D(2) dopamine receptor (Homo sapiens) (UniProt P14416); assay: Dopamine D2 receptor (DRD2) small molecule antagonists, cell-based qHTS assay (AID 1963595; active means well fitted inhibition curve with a large enough effect in the signal ratio in the repeat runs, with a control signal flat; the % refers to the signal ratio; further: potency means the concentration at half of the fitted maximal effect)
Summary of the method: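 Readout: HTRF cAMP, cAMP-d2 competing with cellular cAMP for anti-cAMP cryptate, read after 1 h. Cells: DRD2-HEK293. Conditions: 0.1 mM Ro20-1724, 12 nM quinpirole, 200 nM NKH477, 30 min RT.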

[17] = target: KiSS-1 receptor (Homo sapiens) (UniProt Q969F8); assay: Human kisspeptin (KISS1R) small molecule agonists, calcium flux assay in KISS1R-HEK293 cells (AID 1920064; active means well fitted curve in the direction sought with a large enough effect in the repeat runs; an effect the other way counts as inactive or inconclusive)
Summary of the method: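 HEK293 cells stably expressing human KISS1R were loaded with calcium dye for 1 h at 37 C, then given compound; fluorescence (Ex/Em 480/540) was read kinetically for 3 min. Fifteen concentrations, triplicate.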

[18] = target: 5-hydroxytryptamine receptor 2A (Homo sapiens) (UniProt P28223); assay: 5-hydroxytryptamine receptor 2A (HTR2A) small molecule antagonists, cell-based qHTS assay (AID 1963586); further: nearly all actives have a fitted effect of over 45% in size
Summary of the method: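 Antagonist-mode intracellular calcium assay: DOI (4 nM) added after 5 min compound pre-incubation at room temperature to dye-loaded HTR2A-CHO cells. Fluorescence followed for 3 min, sampled every second.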

Measured: Potency

Beta-2 adrenergic receptor (Homo sapiens), sequence (P07550 whole entry, looked up): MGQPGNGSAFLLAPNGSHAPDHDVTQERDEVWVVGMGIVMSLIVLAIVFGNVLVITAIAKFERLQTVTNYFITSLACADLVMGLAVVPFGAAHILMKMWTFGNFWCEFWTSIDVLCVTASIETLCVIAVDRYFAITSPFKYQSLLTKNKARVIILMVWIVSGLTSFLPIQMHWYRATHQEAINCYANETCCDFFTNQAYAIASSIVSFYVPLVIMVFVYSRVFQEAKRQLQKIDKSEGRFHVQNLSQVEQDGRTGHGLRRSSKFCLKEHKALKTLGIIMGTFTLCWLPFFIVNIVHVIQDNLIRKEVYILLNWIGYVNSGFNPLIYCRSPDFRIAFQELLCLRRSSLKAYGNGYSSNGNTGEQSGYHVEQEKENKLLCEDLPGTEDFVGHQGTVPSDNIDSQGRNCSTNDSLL
KiSS-1 receptor (Homo sapiens), sequence (Q969F8 whole entry, looked up): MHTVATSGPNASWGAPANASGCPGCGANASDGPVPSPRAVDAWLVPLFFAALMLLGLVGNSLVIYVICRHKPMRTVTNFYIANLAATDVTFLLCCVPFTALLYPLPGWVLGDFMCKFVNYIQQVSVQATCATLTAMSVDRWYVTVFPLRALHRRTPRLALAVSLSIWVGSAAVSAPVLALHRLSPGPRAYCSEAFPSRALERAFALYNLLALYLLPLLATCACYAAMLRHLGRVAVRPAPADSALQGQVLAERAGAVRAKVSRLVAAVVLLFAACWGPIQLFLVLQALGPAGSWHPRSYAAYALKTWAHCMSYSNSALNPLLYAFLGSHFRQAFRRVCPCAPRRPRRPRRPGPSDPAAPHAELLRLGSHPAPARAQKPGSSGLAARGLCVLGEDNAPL
D(2) dopamine receptor (Homo sapiens), sequence (P14416 whole entry, looked up): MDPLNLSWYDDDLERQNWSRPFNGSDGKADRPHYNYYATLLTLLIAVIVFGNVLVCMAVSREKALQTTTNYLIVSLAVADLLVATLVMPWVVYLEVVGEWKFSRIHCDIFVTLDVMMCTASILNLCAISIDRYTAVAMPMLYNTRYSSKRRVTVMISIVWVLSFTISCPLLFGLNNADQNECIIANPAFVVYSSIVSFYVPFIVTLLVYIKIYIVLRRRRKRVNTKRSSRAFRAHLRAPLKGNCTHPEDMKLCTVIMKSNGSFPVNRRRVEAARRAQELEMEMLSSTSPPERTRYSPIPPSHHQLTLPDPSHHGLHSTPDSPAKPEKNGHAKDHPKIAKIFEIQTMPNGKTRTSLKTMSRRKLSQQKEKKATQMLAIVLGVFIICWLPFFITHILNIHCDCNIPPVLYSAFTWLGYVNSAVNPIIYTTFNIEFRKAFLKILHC
5-hydroxytryptamine receptor 2A (Homo sapiens), sequence (P28223 whole entry, looked up): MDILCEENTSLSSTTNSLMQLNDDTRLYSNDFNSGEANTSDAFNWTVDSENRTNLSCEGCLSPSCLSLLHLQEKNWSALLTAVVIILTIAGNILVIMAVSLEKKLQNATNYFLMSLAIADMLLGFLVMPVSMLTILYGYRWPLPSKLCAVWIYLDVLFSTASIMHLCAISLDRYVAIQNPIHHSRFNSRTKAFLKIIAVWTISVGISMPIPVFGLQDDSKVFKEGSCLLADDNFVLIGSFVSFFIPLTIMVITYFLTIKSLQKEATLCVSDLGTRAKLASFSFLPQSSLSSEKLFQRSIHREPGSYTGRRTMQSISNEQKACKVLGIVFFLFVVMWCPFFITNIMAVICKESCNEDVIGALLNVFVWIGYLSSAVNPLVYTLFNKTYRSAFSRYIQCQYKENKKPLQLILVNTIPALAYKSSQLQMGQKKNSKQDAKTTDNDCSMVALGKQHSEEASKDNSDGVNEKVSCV
Muscarinic acetylcholine receptor M1 (Homo sapiens), sequence (P11229 whole entry, looked up): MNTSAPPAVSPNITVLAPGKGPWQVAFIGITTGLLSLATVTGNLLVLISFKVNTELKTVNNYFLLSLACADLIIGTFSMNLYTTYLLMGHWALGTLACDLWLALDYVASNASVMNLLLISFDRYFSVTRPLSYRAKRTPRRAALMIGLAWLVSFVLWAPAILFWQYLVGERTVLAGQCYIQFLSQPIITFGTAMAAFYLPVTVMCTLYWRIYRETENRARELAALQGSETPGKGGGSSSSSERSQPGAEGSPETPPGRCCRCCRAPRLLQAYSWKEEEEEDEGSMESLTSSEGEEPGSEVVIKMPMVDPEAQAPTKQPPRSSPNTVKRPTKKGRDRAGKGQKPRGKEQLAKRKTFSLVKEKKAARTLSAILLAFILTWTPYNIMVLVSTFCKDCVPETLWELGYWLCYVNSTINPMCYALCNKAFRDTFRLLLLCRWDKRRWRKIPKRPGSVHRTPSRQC

CC(=O)Oc1ccc(C(=C2CCCCC2)c2ccc(OC(C)=O)cc2)cc1
not listed: [17] | [18]
inactive: all other assays above

C=C(C)C(=O)OC
not listed: [6]
inactive: all other assays above

On1ccccc1=S
active: [1] 0.27 µM | [9] 21.7 µM
not listed: [6] | [7] | [8] | [13]
inactive: all other assays above

CC(CCO)CCCC(C)(C)O (stereo unspecified)
not listed: [3] | [4] | [8]
inactive: all other assays above

O=C1C=CC(=O)N1c1ccccc1
active: [1] 27.3 µM | [5] 20.4 µM | [9] 24.5 µM | [16] 13.7 µM
inactive: [17] | [2] | [4] | [18] | [10]

CN(C)C(=O)COC(=O)Cc1ccc(OC(=O)c2ccc(N=C(N)N)cc2)cc1
not listed: [3] | [4] | [5] | [7] | [8] | [13] | [14]
inactive: all other assays above

O=C(c1ccc(O)cc1)c1ccc(O)c(O)c1O
not listed: [12] | [13] | [14] | [15] | [16] | [18]
inactive: all other assays above

Cc1cc(-c2ccc(N=Nc3cc(S(=O)(=O)O)c4ccccc4c3N)c(C)c2)ccc1N=Nc1cc(S(=O)(=O)O)c2ccccc2c1N
active: [10] 7.52 µM
not listed: [2] | [8] | [12]
inactive: all other assays above

C=CC(C)(CCC=C(C)C)OC(=O)CC(C)C (stereo unspecified)
not listed: [3] | [4] | [6] | [8] | [14]
inactive: all other assays above

CCCCc1cc2ccccc2c(OCCN(C)C)n1
not listed: [7] | [10] | [14] | [16]
inactive: all other assays above

O=S(=O)(O)c1cc(Cl)c(Cl)cc1Cl
not listed: [9]
inactive: all other assays above

CCOC(=O)C1=C[C@]2(CC)CCCN3CCc4c(n1c1ccccc41)[C@@H]32
active: [9] 23.9 µM
not listed: [7] | [8] | [10] | [12]
inactive: all other assays above

CCCCCCCCCC[N+](C)(CCCCCCCCCC)CCC[Si](OC)(OC)OC
inactive: [17] | [2] | [18] | [9] | [10] | [11] | [14] | [15]
active: [1] 21.7 µM | [5] 36.3 µM

CC(=O)N1CCN(c2ccc(OC[C@H]3CO[C@](Cn4ccnc4)(c4ccc(Cl)cc4Cl)O3)cc2)CC1
inactive: [17] | [4] | [15]
active: [1] 54.5 µM

O=C1c2c(O)ccc([N+](=O)[O-])c2C(=O)c2c([N+](=O)[O-])ccc(O)c21
inactive: [17] | [2] | [9] | [10] | [11]
active: [1] 15.2 µM | [5] 18 µM | [6] 20.2 µM | [7] 5.71 µM

C=CCCCCCCC=C
not listed: [10]
inactive: all other assays above

C[C@H](CCC(=O)O)[C@H]1CC[C@H]2[C@@H]3CC[C@@H]4C[C@H](O)CC[C@]4(C)[C@H]3CC[C@]12C
active: [9] 24.4 µM
not listed: [8] | [11] | [12] | [18]
inactive: all other assays above

O=C(O)COc1nn(Cc2ccccc2)c2ccccc12
not listed: [3] | [12] | [13]
inactive: all other assays above
